# In publication PMC5540273 (PLoS ONE, 2017):
# How the values were obtained:
# Conditions in all cases: concentration: 1 μM, replicates: in singlicate; n = 1
# [1] = tested on: T1, RSK1(Kin.Dom.1-N-terminal)
# T1 construct: gene RPS6KA1
# [2] = tested on: T2, RSK1(Kin.Dom.2-C-terminal)
# T2 construct: gene RPS6KA1
# [3] = tested on: T3, RSK2(Kin.Dom.1-N-terminal)
# T3 construct: gene RPS6KA3
# [4] = tested on: T4, RSK2(Kin.Dom.2-C-terminal)
# T4 construct: gene RPS6KA3
# [5] = tested on: T5, RSK3(Kin.Dom.1-N-terminal)
# T5 construct: gene RPS6KA2
# [6] = tested on: T6, RSK3(Kin.Dom.2-C-terminal)
# T6 construct: gene RPS6KA2
# [7] = tested on: T7, RSK4(Kin.Dom.1-N-terminal)
# T7 construct: gene RPS6KA6
# [8] = tested on: T8, RSK4(Kin.Dom.2-C-terminal)
# T8 construct: gene RPS6KA6
# S6K1 = tested on: S6K1
# SBK1 = tested on: SBK1
# SGK2 = tested on: SGK2
# SGK3 = tested on: SGK3
# SGK = tested on: SGK
# SIK2 = tested on: SIK2
# SIK = tested on: SIK
# SLK = tested on: SLK
# SNARK = tested on: T9, SNARK
# T9 construct: gene NUAK2
# SNRK = tested on: SNRK
# SRC = tested on: SRC
# SRMS = tested on: SRMS
# 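Note: KINOMEscan kinase panel screen.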
Structure (SMILES),%Inh [1],%Inh [2],%Inh [3],%Inh [4],%Inh [5],%Inh [6],%Inh [7],%Inh [8],%Inh (S6K1),%Inh (SBK1),%Inh (SGK2),%Inh (SGK3),%Inh (SGK),%Inh (SIK2),%Inh (SIK),%Inh (SLK),%Inh (SNARK),%Inh (SNRK),%Inh (SRC),%Inh (SRMS)
CCS(=O)(=O)c1ccc(OC)c(Nc2ncc(-c3ccc(F)cc3)o2)c1.Cl [GW591947],11%,0%,0%,22%,0%,2%,0%,3%,0%,0%,2%,0%,0%,0%,2%,6%,0%,0%,0%,0%
Cn1c(=O)c(F)c(Nc2ccc(I)cc2F)c2c(=O)n(OC[C@H](O)CO)cnc21,18%,12%,39%,38%,11%,1%,0%,6%,0%,0%,3%,0%,0%,0%,4%,0%,0%,0%,11%,0%
OCCCNc1nccc(-c2c(-c3cccc(C(F)(F)F)c3)nn3cc(C(F)(F)F)ccc23)n1 [GW630813],0%,32%,0%,5%,0%,0%,0%,89%,1%,0%,0%,6%,0%,0%,0%,4%,0%,0%,0%,0%
COC(=O)c1c(-c2ccccc2)c2cc(C)ccc2c(=O)n1Cc1ccccc1,0%,20%,0%,0%,15%,15%,0%,22%,0%,0%,0%,0%,0%,0%,3%,0%,0%,0%,0%,0%
Nc1ncnc2c1ncn2-c1cccc(F)c1 [SKF-97560],31%,0%,23%,0%,9%,0%,21%,0%,36%,25%,38%,0%,37%,0%,1%,18%,13%,20%,22%,14%
